Screens as filed in PubChem BioAssay.
The entries come from a sample that favours hits as a whole.
ST2 inh: inhibitors of human ST2 (IL1RL1) binding to IL-33, primary screen, biochemical, AlphaLISA; AlphaLISA ST2-Fc/biotin-IL-33 interaction, 1 h; inhibition, % for hits at 17 µM; actives 2.3% (n = 78,000); in the data active means inhibition above about 30%
Target sequence (Q01638 whole entry, looked up): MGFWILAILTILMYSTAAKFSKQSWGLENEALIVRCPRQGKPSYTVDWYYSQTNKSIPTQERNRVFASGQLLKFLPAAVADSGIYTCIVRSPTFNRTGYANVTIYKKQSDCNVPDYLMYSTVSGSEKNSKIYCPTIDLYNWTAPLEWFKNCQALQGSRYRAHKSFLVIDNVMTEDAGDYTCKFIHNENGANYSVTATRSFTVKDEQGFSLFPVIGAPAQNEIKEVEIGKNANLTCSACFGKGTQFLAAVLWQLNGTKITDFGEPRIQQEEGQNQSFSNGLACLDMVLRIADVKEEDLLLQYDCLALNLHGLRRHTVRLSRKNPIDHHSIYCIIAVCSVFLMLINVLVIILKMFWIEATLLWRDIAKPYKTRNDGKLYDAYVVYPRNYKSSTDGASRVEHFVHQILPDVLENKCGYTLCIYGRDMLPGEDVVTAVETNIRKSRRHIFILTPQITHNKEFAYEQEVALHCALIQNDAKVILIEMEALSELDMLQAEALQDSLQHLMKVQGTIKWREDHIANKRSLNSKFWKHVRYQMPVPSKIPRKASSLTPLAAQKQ
Numbers stand for hits; – = inactive; ! = a repeat was not active.

SMILES | ST2 inh
COc1ccc(-n2c(C)c3c(C)nnc(C)c3c2C)cc1OC | 31.0%
COc1ccc2nc3oc(C(=O)N4CCN(c5ccccc5)CC4)cc3cc2c1 | –
Cc1cc(Cl)ccc1NC(=O)C(Cl)Cl | –
Cn1c(=O)c2cc(S(=O)(=O)Nc3cccc(Cl)c3)ccc2n(C)c1=O | –
CN(c1ccccc1)S(=O)(=O)c1ccc(C(=O)Nc2nnc(-c3ccccc3Cl)o2)cc1 | –
Cc1cccc(-c2cc(N3CCN(S(=O)(=O)c4ccc(F)c(Cl)c4)CC3)ncn2)c1 | –
Cc1cc2c(cc1[N+](=O)[O-])-c1ncccc1C2=Nc1ccccc1 | 32%
COC(=O)c1cc(O)c(OCc2ccccc2)c(O)c1 | –
CCOc1cc(-c2c(C#N)c(N)n3c(nc4ccccc43)c2C#N)ccc1OC | 37%
CC(C)c1ccc(/C=C2/SC(=Nc3ccccc3)NC2=O)cc1 | 37%
N#Cc1ccc(Br)cc1/C=C/C(=O)O | 80%
COC(=O)c1nc2n(n1)C(c1ccc(C)cc1)C1=C(CCCC1=O)N2 (stereo not given) | –
Cc1nc(N2CCC(C(=O)NC3CCCc4ccccc43)CC2)nc2ccccc12 (stereo not given) | –
Cc1cccc(CSc2nc3n(n2)C(c2ccc(F)cc2)C2=C(CCCC2=O)N3)c1 (stereo not given) | –
CCOC(=O)C1=C(N)OC2=C(C(=O)CC(c3ccccc3)C2)C1c1cccc(OC)c1OC (stereo not given) | –
Cc1ccc(Nc2nc3ccccc3c(=O)s2)cc1 | –
O=c1oc2ccc(Br)cc2cc1-c1nc(-c2cccs2)cs1 | 30%
CN(C(=O)N1c2ccccc2Sc2ccccc21)c1ccccc1 | –
Cc1c(C)n(CC(O)CN2CCOCC2)c2ccccc12 (stereo not given) | –
Cc1nc2cc(NC(=O)C3CC34CCN(C(=O)/C=C/c3cccc(F)c3)CC4)ccc2s1 (stereo not given) | –
CC(=O)N(CN1C(=O)C2CCCCC2C1=O)c1ccccc1C (stereo not given) | –
CCOc1ccc(S(=O)(=O)N=C2C=C(Nc3ccc(OC)cc3)C(=O)c3ccccc32)cc1 | 93.0%
C=CC(C)(O)CC[C@H]1C(=C)CCC2[C@](C)(C(=O)O)CCC[C@@]21C (stereo not given in full) | –
CCOc1ccc(C(=O)Nc2cccc(F)c2)cc1Br | –
CCc1cccc(NC(=O)c2cc3cc4ccc(OC)cc4nc3o2)c1 | –
SMILES | ST2 inh
CCCCC(=O)Nc1ccc(NC(=O)c2ccc(C(C)C)cc2)cc1OC | –
Cc1cc(C)nc(N=C(N)Nc2ccccc2Cl)n1 | –
COC(=O)C(C)Oc1cc2oc(=O)c3c(c2cc1Cl)CCCC3 (stereo not given) | –
CCC(=O)NC(N)=Nc1nc(C)c2cc(C)ccc2n1 | –
COc1cccc(F)c1-c1cnccc1C | –
Cc1oc2c(CN3CCCC(C)C3)c(O)ccc2c(=O)c1-c1nc2ccccc2s1 (stereo not given) | –
CCOc1c(Nc2ccc(F)cc2)c(=O)c1=O | –
Cn1cnnc1SCC(=O)NC1CC(=O)N(CCc2ccccc2)C1 (stereo not given) | –
Cc1noc(C)c1C1CCCN1C(=O)c1cnn2ccn(C)c12 (stereo not given) | –
O=C1N=C(N2CCCC2)S/C1=C\c1ccccc1O | –
COc1ccc(N2C(=O)C3C4C=CC(C4)C3C2=O)cc1OC (stereo not given) | –
CCN(CC)c1ccc(C=Nc2ccc([N+](=O)[O-])cc2OC)c(O)c1 | –
O=[N+]([O-])c1cccc(Cl)c1N1CCN(c2ccc([N+](=O)[O-])c3cccnc23)CC1 | –
N#CC(c1ccccc1)C(C#N)c1ccccc1 (stereo not given) | –
O=C(O)C[C@@H]1CCN(C(=O)Nc2ccccc2)C[C@@H]1CCN1CCN(c2ccc(F)cc2)CC1 | 69%
CN1C[C@@H](NC(=O)Nc2cccc(C#N)c2)C[C@H]1c1nc(-c2cnccn2)no1 | –
Cc1ccc(C2Nc3ccc(C(=O)c4ccccc4)cc3NC3=C2C(=O)CCC3)cc1 (stereo not given) | –
O=C1N/C(=N/O)S/C1=C/c1ccc([N+](=O)[O-])cc1 | –
Cc1c(C(=O)NC2CCCCC2C)oc2ccc(S(=O)(=O)N3CCCC3)cc12 (stereo not given) | –
COc1ccc(C2SCCN2S(=O)(=O)c2ccc(C)cc2)cc1[N+](=O)[O-] (stereo not given) | –
CC1(C)CC(=O)C2=C(C1)Nc1cc(C(=O)c3ccccc3)ccc1NC2c1cccnc1 (stereo not given) | 33%
CCCc1cc(NCC2CNCCOC2)nc(C)n1 (stereo not given) | –
Cn1c(CNC(c2ccccc2)c2ccccc2)nc2ccccc21 | –
Cc1ccccc1N=C1NC(=O)c2cccc([N+](=O)[O-])c21 | –
O=C1NC(=O)/C(=C\c2ccccc2OCc2ccccc2)S1 | –
SMILES | ST2 inh
CC(C)Oc1cccc(C(=O)Nc2ccc(-c3nc4ncccc4o3)cc2)c1 | 32.0%
O=[N+]([O-])c1ccccc1OCCOc1cccc2cccnc12 | –
CN1CCC(N2C[C@H](O)C[C@H]2c2nc(Cc3ccc(F)cc3Cl)no2)CC1 | 31%
O=C1Nc2ccccc2C(O)(C(=O)NCc2cccs2)N1c1ccccc1 (stereo not given) | –
CSc1ccc(CN2CCCC(CCC(=O)NC3CC3)C2)cc1 (stereo not given) | –
c1nc(-c2cc(NC3CCCC3)nc3[nH]ccc23)cc(N2CCOCC2)n1 | 30%
O=c1n(CCCn2cccc2)nc(C2CCNCC2)n1-c1ccccc1 | 30.0%
Cc1ccnc(NCCn2cc(C3CC=CCC3)nn2)c1 (stereo not given) | –
CCOCC(=O)Nc1c(C(=O)Nc2cccc(F)c2)oc2ccccc12 | –
CCCCNC(=O)Cn1cnc2c1c(=O)n(C)c(=O)n2C | –
CCOc1ccc(CCCC(=O)N2CCCC2c2nonc2C)cc1C (stereo not given) | –
Cc1[nH]c(=O)[nH]c(=O)c1S(=O)(=O)N(C)c1ccc(Br)cc1 | –
CS(=O)(=O)c1ccc(-c2nccn2CCn2ccnc2)cc1 | –
CC(=O)n1c2ccccc2c2cc([N+](=O)[O-])ccc21 | –
O=C1C(=O)N(Cc2ccc(F)cc2)c2ccccc21 | –
NC(=O)c1ccc(NS(=O)(=O)c2cccc3nsnc23)cc1 | –
O=C(O)C1=CC(=C(c2ccc(O)c(C(=O)O)c2)c2ccc(O)c(C(=O)O)c2)C=CC1=O | 89%
